Results published in the supplement of paper PMC10981050.
Values joined by “and” are separate entries in the source; they are usually repeats but may differ in a detail not shown here. Equal values may be shown once. Where a name gives a salt, the structure may show the parent alone.

How the values were obtained:
Test in all cases: cell viability relative to vehicle control; higher = less cytotoxic
Settings in all cases: 10 µM
[1] = test system: K562
Procedure, shortened: (§1)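 CRISPR-edited mutant clones and isogenic wild-type clones from four leukaemia lines were screened against Selleck bioactive, kinase and epigenetic probe libraries, with identity-inconsistent compounds excluded. Each compound was acoustically dispensed at a single 10 µM dose into 384-well plates holding 2000 cells in 50 µL medium per well. After 48 h the supernatant was removed and CellTiter-Glo luminescence was read. Viability was expressed as percent of the on-plate vehicle control and analysed in Genedata Screener.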

[2] = test system: MARIMO
Procedure, shortened: as §1

[3] = test system: MOLM14
Procedure, shortened: as §1

[4] = test system: OCI-AML2
Procedure, shortened: as §1

Compound | cell viability ([1]; SRSF2 genotype: SRSF2 P95H/wt) | cell viability ([1]; SRSF2 genotype: SRSF2 wt/wt) [%] | cell viability ([2]; SRSF2 genotype: SRSF2 P95H/wt) [%] | cell viability ([2]; SRSF2 genotype: SRSF2 wt/wt) [%] | cell viability ([3]; SRSF2 genotype: SRSF2 P95H/wt) [%] | cell viability ([3]; SRSF2 genotype: SRSF2 wt/wt) [%] | cell viability ([4]; SRSF2 genotype: P95H/wt) [%] | cell viability ([4]; SRSF2 genotype: wt/wt) [%]
CC[C@@H](N)CNc1ccnc(-c2cc(-c3cnn(C)c3)ccc2O)n1 | 5.05% and 8.35% | 7.08 | 2.69 | 1.1 | 0.8 | 0.44 | 1.45 | 10.8
O=S(=O)(c1ccccc1)N(CC(F)(F)F)c1ccc(C(O)(C(F)(F)F)C(F)(F)F)cc1 | 74.6% and 72.6% | 72.3 | 67.8 | 70.4 | 62.3 | 65.2 | 67.5 | 70.7
OCC(O)C(O)CO (stereo not given) [Erythritol] | 100% and 105% | 99.9 | 98.4 | 106 | 101 | 101 | 98.2 | 110
COc1ccc(CCC(=O)N(c2nccc3ccccc23)[C@@H]2CCCNC2)cc1 | 91.8% and 90.5% | 85.2 | 79 | 93.4 | 80.5 | 85.3 | 91 | 91.2
Cc1ncc(-c2ccnc(Nc3ccc(S(C)(=O)=O)cc3)n2)n1C(C)C | 45.1% and 45.5% | 32.4 | 10.9 | 5.22 | 1.23 | 0.38 | 0.94 | 15.2
O=C(NS(=O)(=O)c1ccc(Br)s1)c1ccc(Cl)cc1Cl | 92.9% and 102% | 103 | 97 | 98.4 | 61.8 | 83.3 | 73.9 | 87.6
O=C(CNc1ccc2ccccc2c1)N/N=C/c1cc(Br)c(O)c(Br)c1O | 81.1% and 82.1% | 72.8 | 50.8 | 65.4 | 62.3 | 51.7 | 49.8 | 58.5
Oc1ccc2c(c1)OC[C@H]1c3cc4c(cc3O[C@@H]21)OCO4 [Maackiain] | 82.8% and 87.4% | 79.4 | 80 | 83.8 | 90.7 | 85.4 | 82.3 | 84.6
O=C(O)c1cc(C(=O)O)c(C(=O)N(Cc2cccc(Oc3ccccc3)c2)[C@H]2CCCc3ccccc32)cc1C(=O)O | 119% and 108% | 113 | 102 | 103 | 105 | 101 | 106 | 105
CC(=O)Oc1ccccc1C(=O)Nc1ncc([N+](=O)[O-])s1 [Nitazoxanide (Alinia, Annita)] | 78.4% and 85.8% | 78.4 | 94.8 | 90.9 | 92.5 | 89.7 | 87.5 | 85.5
C=C[C@@H]1C[C@]1(NC(=O)[C@@H]1C[C@@H]2CN1C(=O)[C@H](C(C)(C)C)NC(=O)O[C@@H]1C[C@H]1CCCCCc1nc3ccc(OC)cc3nc1O2)C(=O)NS(=O)(=O)C1CC1 [Grazoprevir] | 96.2% and 101% | 93.4 | 115 | 123 | 111 | 105 | 116 | 115
COc1cc2c(cc1OC)CN(CCc1ccc(NC(=O)c3cc(OC)c(OC)cc3NC(=O)c3cnc4ccccc4c3)cc1)CC2 [Tariquidar] | 94.6% and 105% | 96.9 | 95.3 | 105 | 93.5 | 95.7 | 96.4 | 100
CN(CCOc1ccc(CC2SC(=O)NC2=O)cc1)c1ccccn1 (stereo not given) [Rosiglitazone (Avandia)] | 101% and 90.7% | 85 | 89.6 | 101 | 90 | 96.6 | 94 | 101
CC(=O)Oc1ccccc1C(=O)O [Aspirin (Acetylsalicylic acid)] | 102% and 101% | 94 | 96.4 | 95.9 | 95.7 | 102 | 100 | 96.7
CC(=O)Nc1nc(C)c(-c2ccc(Cl)c(S(=O)(=O)NCCO)c2)s1 | 74.9% and 77.5% | 81.1 | 38.1 | 38.7 | 32.8 | 37.1 | 12.2 | 24.4
CCC(=O)NS(=O)(=O)c1ccc(-c2c(-c3ccccc3)noc2C)cc1 [Parecoxib] | 100% and 96.7% | 97.5 | 101 | 108 | 101 | 101 | 88.3 | 99.7
CC(C(=O)Nc1cccc(/N=C/c2c(O)ccc3ccccc23)c1)c1ccccc1 (stereo not given) [Salermide] | 82.7% and 84.2% | 83.2 | 90.8 | 93.8 | 104 | 101 | 88.6 | 90.3
CCCC[S+]([O-])c1sc2nc(-c3cccs3)cc(-c3ccccc3)c2c1N (stereo not given) | 94.5% and 97% | 92.9 | 95 | 109 | 103 | 99.4 | 98.7 | 98.8
CCOC(=O)C1=C(COCCN)NC(C)=C(C(=O)OC)[C@@H]1c1ccccc1Cl [Levamlodipine] | 75.1% and 83.2% | 77 | 72.9 | 75 | 50.3 | 52 | 30.2 | 39.7
C[C@H](Nc1ncnc2nc[nH]c12)c1cc2cccc(Cl)c2c(=O)n1-c1ccccc1 [Duvelisib (IPI-145, INK1197)] | 93.1% and 95.6% | 94.3 | 67.6 | 62.3 | 50.2 | 51.6 | 28.7 | 38

Compound | cell viability ([1]; SRSF2 genotype: SRSF2 P95H/wt) | cell viability ([1]; SRSF2 genotype: SRSF2 wt/wt) [%] | cell viability ([2]; SRSF2 genotype: SRSF2 P95H/wt) [%] | cell viability ([2]; SRSF2 genotype: SRSF2 wt/wt) [%] | cell viability ([3]; SRSF2 genotype: SRSF2 P95H/wt) [%] | cell viability ([3]; SRSF2 genotype: SRSF2 wt/wt) [%] | cell viability ([4]; SRSF2 genotype: P95H/wt) [%] | cell viability ([4]; SRSF2 genotype: wt/wt) [%]
Cc1cnc(Nc2ccc(F)cc2Cl)nc1-c1c[nH]c(C(=O)NC(CO)c2cccc(Cl)c2)c1 (stereo not given) | 60.8% and 83.2% | 72.9 | 44.9 | 46 | 58.5 | 48.1 | 47.4 | 47.7
CC(C)C1=CC2=CC[C@@H]3[C@](C)(CCC[C@@]3(C)C(=O)O)[C@H]2CC1 [Abietic Acid] | 113% and 104% | 98.8 | 105 | 115 | 99.5 | 105 | 90.9 | 95.5
CCCCCCCCCCCCCCCC(=O)OC [Methyl palmitate] | 103% and 99.7% | 100 | 99 | 92.7 | 103 | 97.7 | 102 | 98.1
C[S+](CC[C@H](N)C(=O)[O-])C[C@H]1O[C@@H](n2cnc3c(N)ncnc32)[C@H](O)[C@@H]1O (stereo not given in full) [Ademetionine disulfate tosylate] | 105% and 97.3% | 103 | 102 | 110 | 112 | 115 | 117 | 110
C=CCc1cc(OC)c(OC)c(OC)c1 [Elemicin] | 106% and 105% | 113 | 111 | 104 | 105 | 109 | 109 | 123
O=C(c1ccccc1)c1ccc2n1CCC2C(=O)O (stereo not given) [Ketorolac] | 102% and 98.1% | 99.6 | 100 | 102 | 98.2 | 102 | 103 | 108
Cn1c(=O)c2c(ncn2CC(O)CO)n(C)c1=O (stereo not given) [Dyphylline (Dilor)] | 101% and 102% | 100 | 94.9 | 105 | 97.8 | 101 | 95 | 102
COC(=O)c1ccc(O)c(O)c1 [Methyl protocatechuate] | 105% | 105 | 90.5 | 101 | 101 | 109 | 117 | 97.9
CC[C@@]1(O)C(=O)OCc2c1cc1n(c2=O)Cc2cc3c(CN(C)C)c(O)ccc3nc2-1 [Topotecan HCl] | 15% and 25% | 12.9 | 5.05 | 3.35 | 0.55 | 0.35 | 3.3 | 8.46
NC(=O)C1CCCc2c1[nH]c1ccc(Cl)cc21 (stereo not given) | 97% and 96% | 105 | 89 | 102 | 96 | 99.6 | 91.2 | 92.2
CC(C)CC(=O)Nc1n[nH]c2c1CN(C(=O)C1CCN(C)CC1)C2(C)C | 37.5% and 39.7% | 38.4 | 15.8 | 6.67 | 2.48 | 1.14 | 8.45 | 17.8
O=C(O)CCNc1cc(N2CCc3ccccc3CC2)nc(-c2ccccn2)n1 | 108% and 104% | 99.5 | 102 | 107 | 108 | 107 | 106 | 111
NS(=O)(=O)NCCNc1nonc1/C(=N/O)Nc1ccc(F)c(Br)c1 | 97.2% and 102% | 95.5 | 102 | 104 | 103 | 100 | 106 | 109
Cc1cc(Nc2ccc(NC(=O)c3ccc(Nc4ccnc5ccccc45)cc3)cc2)nc(N)n1 | 1.14% and 0.97% | 2.69 | 0.48 | 0.36 | 0.33 | 0.25 | 0.22 | 0.27
Cc1c(NC(=O)c2ccc(C(C)(C)C)cc2)cccc1-c1cn(C)c(=O)c(Nc2ccc(C(=O)N3CCOCC3)cc2)n1 | 94% and 92.1% | 90.8 | 91.5 | 97.4 | 96.1 | 93.4 | 82 | 87.4
CN(C)C(=O)c1cc2cnc(Nc3ccc(N4CCNCC4)cn3)nc2n1C1CCCC1 [Ribociclib (LEE011)] | 96.4% and 111% | 110 | 68 | 64.7 | 54.2 | 46 | 62 | 57
Cc1cc(-c2ccc(/N=N/c3ccc4c(S(=O)(=O)O)cc(S(=O)(=O)O)c(N)c4c3O)c(C)c2)ccc1/N=N/c1ccc2c(S(=O)(=O)O)cc(S(=O)(=O)O)c(N)c2c1O [Evans Blue] | 66.2% and 64.2% | 62.8 | 63.8 | 72.2 | 67.4 | 64.7 | 66.2 | 67.6
O=c1c(-c2ccc(O)cc2)coc2cc(O[C@@H]3O[C@H](CO)[C@@H](O)[C@H](O)[C@H]3O)ccc12 [Daidzin] | 94.3% and 101% | 96.3 | 91.7 | 104 | 98 | 104 | 93.5 | 98.4
c1ccc2c(CCNc3ccc(Nc4ccncc4)cc3)c[nH]c2c1 | 28.3% and 44.5% | 46 | 21.3 | 44.4 | 0.51 | 0.5 | 0.66 | 2
CCNC(=O)c1noc(-c2cc(C(C)C)c(O)cc2O)c1-c1ccc(CN2CCOCC2)cc1 [Luminespib (AUY-922, NVP-AUY922)] | 16.9% and 29.2% | 25.6 | 32.3 | 26 | 1.2 | 1.31 | 12.3 | 20.7
